Bioassay records deposited in PubChem BioAssay by National Center for Advancing Translational Sciences (NCATS).
p53 reactivation – qHTS assay for re-activators of p53 using a Luc reporter; H1299 p53-A138V BP100-luciferase reporter, luminescence, 24 h; Potency, µM (series often up to 92.2 µM), without a hit: top-dose activity change, positive = activation, hits mostly activators; 320,000 tested, 0.063% active; AID 504706, 2011; also: % of control where 0% means no effect; nearly all actives have a fitted effect of over 45% in size
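p53-null H1299 cells stably carrying temperature-sensitive p53-A138V and a BP100-luciferase reporter were pinned with compounds (4-point, 1:5 series) and held 24 hrs at 37 deg C. Luminescence was read 10 min after detection reagent.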
FLuc counter – qHTS profiling assay for firefly luciferase inhibitor/activator using purifed enzyme and Km concentrations of substrates (counterscreen for miR-21 project). Luciferin 4-monooxygenase (Photinus pyralis), P08659. purified FLuc, Km substrates, luminescence inhibition. Potency, µM (doses to about 57.5 µM), inactives show top-dose activity change, negative = inhibition, hits mostly inhibitors. 360,000 tested, 6.9% active;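 also: plate controls were vehicle for no effect and reference inhibitor for full effect; nearly all actives have a fitted effect of over 55% in size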
Target sequence (P08659 whole entry, looked up): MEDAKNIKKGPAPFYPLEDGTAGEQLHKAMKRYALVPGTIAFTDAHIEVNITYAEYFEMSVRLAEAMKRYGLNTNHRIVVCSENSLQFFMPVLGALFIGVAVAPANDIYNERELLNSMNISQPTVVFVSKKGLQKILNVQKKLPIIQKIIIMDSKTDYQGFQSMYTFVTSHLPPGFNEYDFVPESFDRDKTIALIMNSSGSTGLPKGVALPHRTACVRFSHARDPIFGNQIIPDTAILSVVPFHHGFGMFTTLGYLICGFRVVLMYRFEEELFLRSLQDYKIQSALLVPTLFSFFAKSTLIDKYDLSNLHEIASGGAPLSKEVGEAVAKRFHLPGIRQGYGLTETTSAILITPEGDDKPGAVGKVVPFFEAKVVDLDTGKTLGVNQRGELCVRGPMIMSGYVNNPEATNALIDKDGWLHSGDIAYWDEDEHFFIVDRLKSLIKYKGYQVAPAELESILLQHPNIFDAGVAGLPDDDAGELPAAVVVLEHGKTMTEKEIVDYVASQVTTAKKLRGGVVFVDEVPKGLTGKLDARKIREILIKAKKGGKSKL
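Purified P. pyralis luciferase, 10 nM final, with Km-level 10 uM D-luciferin and 10 uM ATP in 50 mM Tris acetate pH 7.5, 10 mM Mg acetate, 0.01% Tween-20, 0.05% BSA; 6-point qHTS titration about 60 µM downward; luminescence read.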
NPC1 promoter act – qHTS Assay for NPC1 Promoter Activators | 320,000 tested, 2.4% active | Huh7 NPC1 promoter luciferase reporter, 24 h | Potency, µM (series often up to 9.22 µM), without a hit: at the top dose activation, actives largely listed as activators; also: % of control where 0% means no effect; nearly all actives have a fitted effect of over 60% in size
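In 1536-well qHTS, Huh7 cells harboring an NPC1 promoter–luciferase construct received compound for 24 h; activation was quantified by luminescence following luciferase reagent addition.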
SMN2 splice enh – qHTS Assay for Enhancers of SMN2 Splice Variant Expression; Potency, µM (series often up to 46.1 µM), for the others: at the highest dose activity change, positive = activation, actives largely listed as activators; 210,000 tested, 2.8% active; HEK293 SMN2-luciferase splicing reporter, luminescence, 30-36 h; also: % of control where 0% means no effect; nearly all actives have a fitted effect of over 55% in size
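HEK293 cells carry an SMN2 minigene-luciferase reporter in which exon 7 inclusion puts luciferase in frame. Cells were seeded at 2000 cells/well, attached for 10-12 hours, then exposed to compounds for 30-36 hours at 37C before ONE-Glo luminescence.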
ELG1 genotox – qHTS screen for small molecules that induce genotoxicity in human embryonic kidney (HEK293T) cells expressing luciferase-tagged ELG1. Potency, µM (titrated, usually from 46 µM), without a hit: at the top dose activity change, positive = activation, usual class: activators. HEK293T ELG1-luciferase reporter, luminescence, 16 h. 330,000 tested, 1.3% active. AID 504466, 2011; also: % of control where 0% means no effect; nearly all actives have a fitted effect of over 60% in size
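ELG1-luciferase HEK293T cells, 2,000/well; compound pinned in; 16 hr, 37 °C, 5% CO2; ONE-Glo, 30 min RT; luminescence on CCD imager.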
Rab9 prom act – qHTS Assay for Rab9 Promoter Activators | Huh7 Rab9 promoter-luciferase reporter, luminescence, 24 h | Potency, µM (highest dose often 9.22 µM), for the others: top-dose activation, negative = inhibition, actives largely listed as activators | 320,000 tested, 2.8% active; also: % of control where 0% means no effect; nearly all actives have a fitted effect of over 60% in size
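Cell-based reporter: Huh7 stable for Rab9 promoter-driven luciferase, plated in reduced-serum medium with 10% FBS at 1500 cells/well, compound-treated 24 h at 37 °C, luminescence read after 10 min reagent.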
Active calls of the source: *; ? = inconclusive; . = not tested or not shown; [ ] = another dose, or the depositor's remark. Only some compounds are listed: those with a hit (about 7.4% of all), similar ones and a draw of the others. Calls follow the shape of the dose curve; as a rule, active = well fitted curve in the direction sought with a large enough effect; inconclusive = small, poorly fitted or top-dose-only effect, or another doubt; inactive = no such curve, though single readings can be large; an effect the other way counts as inactive or inconclusive. Potency is read from the fitted curve at half-maximal effect.

SMILES	p53 reactivation	FLuc counter	NPC1 promoter act	SMN2 splice enh	ELG1 genotox	Rab9 prom act
O=c1/c(=C\c2cccc(O)c2)sc2nc(-c3ccccc3)c(-c3ccccc3)n12	-10%	0%	-9%	.	-4%	0%
COc1ccc(Nc2nnc(SCC(=O)N3CC(=O)Nc4ccccc43)s2)cc1	-1%	8.5µM*	14%	.	-1%	15%
CCOC(=O)c1sc2nc(NC(=O)C(C)(C)C)sc2c1C	?	2.7µM*	0.89µM*	?	2.6µM*	1.3µM*
Cc1cc(C)nc(NC(=O)CSc2nc3cc(Cl)ccc3s2)n1	5%	?	0%	23%	1%	0%
COc1ccc(Oc2ncc3nc(-c4cn(C)c5ccccc45)c(=O)n(CCC#N)c3n2)cc1	.	.	.	2%	.	.
NC(CCC(=O)NCS(=O)(=O)O)C(=O)O (stereo not given)	.	.	.	2%	.	.
S=C(Nc1ccccc1)N1N=CCC1c1ccccc1 (stereo not given)	24%	17µM*	22%	-8%	?	30%
N/C(=N\OC(=O)c1cc(Cl)ccc1Cl)c1ccncc1	27%	13µM*	20%	.	?	?
N#Cc1c(N2C(=O)Nc3ccccc3N2O)sc2c1CCCCCC2	9%	?	9%	18%	-3%	1%
CCOC(=O)CNC(=O)c1ccc(SCC)cc1	11%	19µM*	?	.	?	?
O=C(Nc1n[nH]c(=S)s1)c1ccc2ccccc2c1	24%	27µM*	1.1µM*	.	?	0.79µM*
CCc1ccc(-c2nc(CSCC(=O)NCc3ccccc3OC)c(C)o2)cc1	.	?	.	-7%	.	.
O=C(NC(=S)Nc1ccccc1Br)C1CCCC1	28µM*	19µM*	?	.	?	15%
CC(C)[C@@H](CSc1ccccc1)N1CCN(Cc2ccccc2)CCC1=O	.	3%	-4%	.	-4%	0%
CCOc1ccc2nc(-c3ccccc3)[nH]c2c1	13%	1.1µM*	0.79µM*	14µM*	?	?
Cc1ccc2cc(CCNC(=O)c3cccs3)c(=O)[nH]c2c1	?	11µM*	3.2µM*	10µM*	?	?
S=C1Cc2ccccc2C(c2ccc(Cl)cc2)N1 (stereo not given)	0%	-3%	-2%	.	-11%	-6%
CCc1ccc(NC(=O)CC2C(=O)N(c3ccc(F)cc3)C(=O)N2Cc2ccc(F)cc2)cc1 (stereo not given)	.	-11%	.	.	.	.
Cc1[nH]n(-c2ccccc2)c(=O)c1/C=C1\C=NN=C1c1ccccc1	9%	12µM*	-1%	.	12%	0%
Cc1cccnc1NC(=O)C1CC(=O)N(c2ccc3c(c2)OCCO3)C1 (stereo not given)	-1%	-3%	-1%	.	1%	-2%
CC(=O)Cc1nsc(Nc2ccccc2)n1	9%	-10%	3%	15%	?	27%
CC(C)Oc1ccc(CNC(=O)c2ccc3c(c2)N(Cc2ccc(F)cc2)CCS3)cc1	.	2%	.	-14%	.	.
N#Cc1ccc(CSc2ccc(S(=O)(=O)N3CCCCCC3)cn2)cc1	-5%	1%	-5%	.	-6%	-8%
COc1cc(OC)cc(-c2nc(-c3ccc(Br)cc3)no2)c1	6%	13µM*	27%	5%	5%	?
Clc1cccc(Nc2nc(-c3cccnc3)cs2)c1	4%	13µM*	1%	5%	?	21%
SMILES	p53 reactivation	FLuc counter	NPC1 promoter act	SMN2 splice enh	ELG1 genotox	Rab9 prom act
CCOc1ccc(CNC(=O)c2ccc3c(c2)sc2nc(-c4ccc(OC)cc4)cn23)cc1	.	-14%	.	.	.	.
CC(C)N1CCC2(CC1)N=C(c1ccc3c(c1)OCO3)CC(c1cc(Cl)ccc1O)N2 (stereo not given)	-13%	17µM*	-4%	-23%	-16%	-1%
C(=C\c1ccccc1)/C=N/Nc1nc2ccccc2[nH]1	8.9µM*	3.8µM*	3.2µM*	.	18µM*	4.5µM*
COc1ccc(-c2cc(C(=O)OCC(=O)NC(C)(C)C)c3ccccc3n2)cc1	-4%	12µM*	10%	6%	-4%	15%
Cc1ccc(C(=O)/C=C/Nc2ccc3c(c2)OCO3)cc1	38%	0.27µM*	0.71µM*	?	?	0.71µM*
CCOC(=O)CSc1nc2cc(OCC)ccc2cc1C#N	?	4.3µM*	?	22µM*	8.2µM*	2.8µM*
COc1ccc(C2=NS(=O)(=O)N(C)C(C(=O)N3CCC(C(N)=O)CC3)=C2)cc1	18%	-9%	-3%	.	-3%	11%
C/C(=N/NC(=O)c1cc(O)c(O)c(O)c1)c1ccc([N+](=O)[O-])cc1	3%	?	-2%	11%	2%	3%
Nc1ccc(-c2nc3cc([N+](=O)[O-])ccc3o2)cc1	16%	2.1µM*	1.4µM*	.	15%	1.1µM*
COc1cc(NC(=O)c2ccccc2Cl)c(OC)cc1NC(=O)CN1CCCCC1	1%	-7%	-1%	.	0%	-1%
O=C(N/N=C1\C/C(=N\NC(=O)c2ccncc2)c2ccccc21)c1ccncc1	10%	4.8µM*	3%	.	-3%	-25%
CN(Cc1ccccc1F)C(=O)c1sccc1-c1ccccc1	-6%	1%	-1%	.	12%	-4%
CCOc1cc(/C=C2\C(=O)N(CCC#N)N=C2C)ccc1OCC(N)=O	-3%	-14%	-1%	27%	2%	-8%
COc1ccc(-c2csc(Nc3cccnc3)n2)cc1	.	6µM*	.	7%	.	.
Cc1ccc(C)c(NC(=O)Cn2c(=O)n(CCCS(=O)(=O)C3CCCCC3)c(=O)c3ccccc32)c1	.	-11%	.	-1%	.	.
O=C1Nc2ccccc2/C1=N/N=C/c1cccc(O)c1	10%	?	14%	.	3%	1%
Cc1ccc(NC(=O)Cn2c(=O)n(CCCS(=O)(=O)C3CCCCC3)c(=O)c3ccccc32)cc1F	.	-2%	.	-8%	.	.
COc1ccc(C(=O)NCCn2ccc3ccccc32)c(OC)c1	3%	21µM*	?	29%	?	?
C/C(=C\C(=O)c1ccc(C)cc1)Nc1ccc(N2CCOCC2)cc1	12%	-1%	0%	9%	0%	14%
NCCC[C@H](N)CC(=O)N[C@H]1CNC(=O)[C@@H]([C@@H]2C[C@H](O)N=C(N)N2)NC(=O)/C(=C/NC(N)=O)NC(=O)[C@@H](CO)NC(=O)[C@@H](CO)NC1=O	.	.	.	0%[20.6 µM]	.	.
COc1cccc(-c2cc(C(=O)Nc3ccncc3)c3ccccc3n2)c1	-2%	17µM*	-1%	.	-13%	-2%
